According to the supplement of paper PMC10849652:
About 7,900 targets were measured; listed, in parts, are those with a hit and a random draw of the rest. About 0.6% of all pairs of compound and target were hits.

What was measured:
Experiment in all cases: log2 fold change, soluble protein after heating vs DMSO (PISA); higher = thermal stabilisation; K562 cells, 10 uM, 30 min; active = over 0.2 and 3.5 SD of the protein, either way, in both replicates (recomputed)
saracatinib = compound: CN1CCN(CCOc2cc(OC3CCOCC3)c3c(Nc4c(Cl)ccc5c4OCO5)ncnc3c2)CC1 [saracatinib]
Method in brief: (§1)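 K562 cells at 2×10^6 cells/mL were given 10 μM compound for 30 min. Aliquots then went through 3 min of heating across 48°C-58°C, were pooled, and were extracted in PBS with 0.5% NP-40 at 4°C, and the supernatant after 21,000xg for 90 min was quantified by TMTpro 16plex LC-MS/MS with channel sums equalised. Thermal stability relative to control samples, from duplicates, is given as log2 fold change.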

sotrastaurin = compound: CN1CCN(c2nc(C3=C(c4c[nH]c5ccccc45)C(=O)NC3=O)c3ccccc3n2)CC1 [sotrastaurin]
Method in brief: as §1

Tubastatin A = compound: CN1CCc2c(c3ccccc3n2Cc2ccc(C(=O)NO)cc2)C1 [Tubastatin A]
Method in brief: as §1

[1] = compound: CNC(=O)C1=CC=CC=C1NC2=NC(=NC=C2Cl)NC3=C(C=C(C=C3)N4CCOCC4)OC
Method in brief: as §1

defactinib = compound: CNC(=O)c1ccc(Nc2ncc(C(F)(F)F)c(NCc3nccnc3N(C)S(C)(=O)=O)n2)cc1 [defactinib]
Method in brief: as §1

rucaparib = compound: CNCc1ccc(-c2[nH]c3cc(F)cc4c3c2CCNC4=O)cc1 [rucaparib]
Method in brief: as §1

[2] = compound: CNc1nc(-c2ccc3c(N)n[nH]c3c2)cc(N2C[C@@H](C(=O)NC3CCCCC3)CC[C@H]2C)n1
Method in brief: as §1

encorafenib = compound: COC(=O)N[C@@H](C)CNc1nccc(-c2cn(C(C)C)nc2-c2cc(Cl)cc(NS(C)(=O)=O)c2F)n1 [encorafenib]
Method in brief: as §1

[3] = compound: COC(=O)[C@H](CCSC)NC(=O)C1=C(C=C(C=C1)NC[C@H](CS)N)C2=CC=CC=C2
Method in brief: as §1

alvocidib = compound: CN1CC[C@H](c2c(O)cc(O)c3c(=O)cc(-c4ccccc4Cl)oc23)[C@H](O)C1 [alvocidib]
Method in brief: as §1

Measured: log2 fold change

IL10RB (UniProt Q08334)
inactive: saracatinib 0.107 | sotrastaurin -0.021 | Tubastatin A 0.022 | [1] -0.121 | defactinib -0.042 | rucaparib 0.015 | [2] -0.005 | encorafenib -0.093 | [3] 0.026

MED7 (UniProt O43513)
UniProt O43513, sequence (O43513 whole entry, looked up): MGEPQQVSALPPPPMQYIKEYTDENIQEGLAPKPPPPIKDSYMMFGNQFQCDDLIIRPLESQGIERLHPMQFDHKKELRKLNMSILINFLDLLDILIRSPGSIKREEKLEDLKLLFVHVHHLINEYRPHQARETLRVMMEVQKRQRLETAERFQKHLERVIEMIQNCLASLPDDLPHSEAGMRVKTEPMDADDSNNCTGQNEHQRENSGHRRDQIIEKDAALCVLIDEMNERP
inactive: saracatinib -0.026 | sotrastaurin 0.151 | alvocidib -0.072 | Tubastatin A -0.145 | [1] -0.056 | defactinib -0.015 | [2] -0.006 | [3] 0.012

LUZP1 (UniProt Q86V48)
inactive: saracatinib 0.075 | sotrastaurin -0.088 | alvocidib 0.229 | Tubastatin A 0.13 | [1] -0.022 | defactinib -0.498 | [2] 0.002 | [3] -0.209

ITGA2B (UniProt P08514)
inactive: saracatinib 0.025 | sotrastaurin -0.03 | alvocidib 0.111 | Tubastatin A -0.043 | [1] 0.037 | defactinib 0.059 | [2] -0.036 | [3] 0.058

MED8 isoform 2 (UniProt Q96G25)
UniProt Q96G25, sequence (Q96G25 whole entry, looked up): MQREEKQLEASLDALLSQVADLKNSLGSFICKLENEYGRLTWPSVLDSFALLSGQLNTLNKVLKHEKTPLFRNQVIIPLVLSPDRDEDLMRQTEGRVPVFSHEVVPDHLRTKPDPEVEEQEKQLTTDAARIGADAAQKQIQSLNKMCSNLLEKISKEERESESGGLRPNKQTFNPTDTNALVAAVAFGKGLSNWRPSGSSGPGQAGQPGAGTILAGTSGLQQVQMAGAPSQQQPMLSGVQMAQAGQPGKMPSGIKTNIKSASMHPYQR
inactive: saracatinib 0.003 | sotrastaurin 0.044 | alvocidib 0.007 | [1] 0.039 | defactinib -0.031 | rucaparib 0.04 | [2] -0.131 | encorafenib -0.024 | [3] 0.141

LMBR1 isoform 3 (UniProt Q8WVP7)
inactive: saracatinib 0.085 | sotrastaurin -0.004 | alvocidib -0.06 | Tubastatin A 0.079 | [1] -0.045 | defactinib -0.104 | [2] -0.009 | [3] 0.132

MDN1 (UniProt Q9NU22)
inactive: saracatinib -0.029 | sotrastaurin -0.035 | alvocidib -0.143 | Tubastatin A 0.033 | [1] -0.092 | defactinib -0.166 | rucaparib -0.067 | [2] 0.018 | encorafenib 0.018 | [3] -0.049

KRAS isoform 2 (UniProt P01116)
inactive: saracatinib 0.039 | sotrastaurin 0.045 | alvocidib -0.062 | Tubastatin A -0.036 | [1] 0.027 | defactinib 0.013 | rucaparib -0.028 | [2] 0.011 | encorafenib 0.043 | [3] 0.02

MAGEA8 (UniProt P43361)
UniProt P43361, sequence (P43361 whole entry, looked up): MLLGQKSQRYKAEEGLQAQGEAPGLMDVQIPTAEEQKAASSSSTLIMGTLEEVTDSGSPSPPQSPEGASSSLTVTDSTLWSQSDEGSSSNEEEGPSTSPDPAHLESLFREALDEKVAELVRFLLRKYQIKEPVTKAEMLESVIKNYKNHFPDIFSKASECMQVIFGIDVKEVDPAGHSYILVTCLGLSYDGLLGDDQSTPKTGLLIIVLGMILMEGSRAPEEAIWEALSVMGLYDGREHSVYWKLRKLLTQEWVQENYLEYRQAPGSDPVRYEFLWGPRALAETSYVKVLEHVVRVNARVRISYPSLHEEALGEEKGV
inactive: saracatinib -0.006 | alvocidib -0.022 | Tubastatin A 0.101 | [1] 0.123 | defactinib -0.267 | rucaparib -0.012 | [2] -0.092 | encorafenib 0.038 | [3] -0.038

LPGAT1 (UniProt Q92604)
inactive: saracatinib 0.111 | sotrastaurin -0.001 | alvocidib -0.011 | Tubastatin A 0.019 | [1] 0.073 | defactinib -0.184 | rucaparib 0.036 | [2] -0.187 | encorafenib 0.026 | [3] 0.015

LONP2 (UniProt Q86WA8)
inactive: saracatinib 0.006 | sotrastaurin 0.003 | alvocidib -0.029 | Tubastatin A 0.135 | [1] 0 | defactinib -0.12 | rucaparib 0.067 | [2] -0.079 | encorafenib 0.13 | [3] 0.007

MCOLN3 (UniProt Q8TDD5)
inactive: Tubastatin A -0.001 | [1] -0.141 | rucaparib -0.275 | encorafenib -0.026

IGFBP6 (UniProt P24592)
inactive: saracatinib 0.011 | alvocidib 0.136 | defactinib 0.144 | [2] -0.094 | [3] 0.055

LAPTM4B (UniProt Q86VI4)
UniProt Q86VI4, sequence (Q86VI4 whole entry, looked up): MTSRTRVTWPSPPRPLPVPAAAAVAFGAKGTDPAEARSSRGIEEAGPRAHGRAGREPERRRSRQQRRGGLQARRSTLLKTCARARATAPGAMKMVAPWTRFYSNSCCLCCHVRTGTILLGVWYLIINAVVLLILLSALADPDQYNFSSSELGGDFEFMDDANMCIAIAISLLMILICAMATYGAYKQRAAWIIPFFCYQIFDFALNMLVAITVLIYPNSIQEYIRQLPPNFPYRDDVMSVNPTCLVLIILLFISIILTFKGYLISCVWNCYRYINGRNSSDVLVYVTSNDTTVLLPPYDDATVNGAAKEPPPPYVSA
inactive: sotrastaurin -0.194 | [1] 0.007 | rucaparib 0 | encorafenib 0.009

MAML1 (UniProt Q92585)
inactive: sotrastaurin -0.051 | alvocidib 0.062 | defactinib -0.179 | [3] -0.327
active: [1] 0.644

MAP2K5 (UniProt Q13163)
inactive: saracatinib 0.445 | alvocidib -0.008 | [2] 0.004

ING5 (UniProt Q8WYH8)
inactive: alvocidib 0.034 | Tubastatin A 0.192 | [1] -0.147 | rucaparib 0.129 | encorafenib -0.078

KIF1B isoform 3 (UniProt O60333)
inactive: defactinib 0.127 | rucaparib -0.046 | encorafenib -0.222 | [3] 0.17

ILF3 (UniProt Q12906)
inactive: sotrastaurin 0.009 | rucaparib 0.384 | encorafenib 0.081

MAP3K20 isoform 2 (UniProt Q9NYL2)
inactive: sotrastaurin 0.059 | Tubastatin A 0.093 | [1] -0.024

MAP4K4 isoform 3 (UniProt O95819)
inactive: saracatinib -0.054 | Tubastatin A -0.002 | [1] -0.051 | defactinib -0.067 | rucaparib -0.004 | [2] -0.037 | encorafenib 0.026 | [3] 0.018

MAP4K4 isoform 6 (UniProt O95819)
inactive: saracatinib -0.108 | Tubastatin A -0.016 | defactinib -0.012 | rucaparib 0.067 | [2] -0.186 | encorafenib 0.049 | [3] -0.036

IKZF1 isoform 2 (UniProt Q13422)
inactive: sotrastaurin 0.049 | alvocidib -0.101 | Tubastatin A -0.123 | [1] 0.05 | defactinib -0.106 | [3] -0.02

MAPRE3 isoform 2 (UniProt Q9UPY8)
inactive: alvocidib -0.075 | Tubastatin A 0.13

MED29 (UniProt Q9NX70)
inactive: saracatinib -0.033 | [1] 0.004 | [2] 0.001

LEPROT (UniProt O15243)
UniProt O15243, sequence (O15243 whole entry, looked up): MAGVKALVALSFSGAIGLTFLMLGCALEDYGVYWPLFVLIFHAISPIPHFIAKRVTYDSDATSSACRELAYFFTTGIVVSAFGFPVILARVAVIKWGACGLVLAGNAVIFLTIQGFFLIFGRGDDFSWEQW
inactive: saracatinib -0.261 | alvocidib 0.071 | Tubastatin A -0.133 | [1] 0.087 | rucaparib 0.028 | [2] -0.25 | encorafenib -0.077

MFSD1 isoform 6 (UniProt Q9H3U5)
inactive: sotrastaurin -0.041 | alvocidib 0.022 | Tubastatin A -0.039 | [1] 0.066 | defactinib 0.046 | rucaparib -0.014 | encorafenib -0.028 | [3] -0.004

LDLRAP1 (UniProt Q5SW96)
inactive: [1] -0.014

MAP4K5 (UniProt Q9Y4K4)
UniProt Q9Y4K4, sequence (Q9Y4K4 whole entry, looked up): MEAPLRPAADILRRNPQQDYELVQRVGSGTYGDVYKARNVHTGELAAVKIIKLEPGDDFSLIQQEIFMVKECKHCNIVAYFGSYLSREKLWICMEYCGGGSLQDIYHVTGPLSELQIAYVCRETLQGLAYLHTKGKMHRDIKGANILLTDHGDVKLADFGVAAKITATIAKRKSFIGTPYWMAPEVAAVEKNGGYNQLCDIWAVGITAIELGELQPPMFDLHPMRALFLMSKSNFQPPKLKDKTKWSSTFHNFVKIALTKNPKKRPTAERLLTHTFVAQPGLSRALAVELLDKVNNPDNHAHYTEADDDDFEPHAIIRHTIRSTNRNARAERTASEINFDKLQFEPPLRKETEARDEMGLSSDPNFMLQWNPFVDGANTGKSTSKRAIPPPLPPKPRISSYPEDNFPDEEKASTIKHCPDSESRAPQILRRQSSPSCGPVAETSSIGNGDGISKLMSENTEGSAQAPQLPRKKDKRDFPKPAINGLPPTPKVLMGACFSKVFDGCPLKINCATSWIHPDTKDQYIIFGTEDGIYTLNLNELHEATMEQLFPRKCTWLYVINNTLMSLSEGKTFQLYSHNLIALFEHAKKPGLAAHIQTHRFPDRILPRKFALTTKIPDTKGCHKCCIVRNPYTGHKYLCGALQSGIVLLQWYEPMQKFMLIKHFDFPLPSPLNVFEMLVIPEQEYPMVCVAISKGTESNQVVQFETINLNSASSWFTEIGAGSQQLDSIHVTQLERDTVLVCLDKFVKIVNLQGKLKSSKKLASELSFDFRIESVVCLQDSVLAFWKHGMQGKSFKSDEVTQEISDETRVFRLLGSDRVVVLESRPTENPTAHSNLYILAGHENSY
inactive: alvocidib 0.072 | Tubastatin A 0.113 | [1] -0.02 | defactinib -0.02 | rucaparib -0.08 | encorafenib 0.082 | [3] -0.041

MGRN1 isoform 2 (UniProt O60291)
inactive: alvocidib 0.036 | Tubastatin A 0.197 | [1] -0.054

LOX (UniProt P28300)
inactive: [1] -0.303

MAP4 isoform 5 (UniProt P27816)
inactive: sotrastaurin -0.16 | [1] 0.13 | rucaparib 0.046 | encorafenib 0.094

MAPK12 (UniProt P53778)
inactive: saracatinib 0.119 | Tubastatin A -0.037 | [1] 0.112 | defactinib -0.06 | rucaparib 0.101 | [2] -0.074 | encorafenib 0.017 | [3] 0.059

LRRFIP1 isoform 4 (UniProt Q32MZ4)
inactive: saracatinib 0.008 | alvocidib 0.481 | [1] -0.111 | [2] -0.089

LYN isoform 2 (UniProt P07948)
UniProt P07948, sequence (P07948 whole entry, looked up): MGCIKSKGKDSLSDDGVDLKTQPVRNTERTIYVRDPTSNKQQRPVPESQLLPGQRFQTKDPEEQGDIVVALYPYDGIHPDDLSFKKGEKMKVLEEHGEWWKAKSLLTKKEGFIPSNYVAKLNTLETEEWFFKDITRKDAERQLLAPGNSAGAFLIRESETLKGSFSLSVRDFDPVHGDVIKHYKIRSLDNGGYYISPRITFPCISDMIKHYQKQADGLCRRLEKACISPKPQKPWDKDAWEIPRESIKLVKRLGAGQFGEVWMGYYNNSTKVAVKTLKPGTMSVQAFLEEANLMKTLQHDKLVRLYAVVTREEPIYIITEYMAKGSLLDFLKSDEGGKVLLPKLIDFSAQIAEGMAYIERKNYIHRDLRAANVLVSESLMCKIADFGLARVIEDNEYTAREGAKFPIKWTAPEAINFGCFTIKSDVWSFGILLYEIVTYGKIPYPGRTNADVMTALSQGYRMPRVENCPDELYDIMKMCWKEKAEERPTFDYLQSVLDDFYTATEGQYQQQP
inactive: sotrastaurin 0.034 | alvocidib 0.015 | [1] 0.043 | defactinib -0.035 | [3] -0.004

ITPRID2 (UniProt P28290)
inactive: [1] -0.299 | defactinib -0.158 | rucaparib -0.019 | encorafenib -0.087 | [3] 0.059

MAP4K2 (UniProt Q12851)
UniProt Q12851, sequence (Q12851 whole entry, looked up): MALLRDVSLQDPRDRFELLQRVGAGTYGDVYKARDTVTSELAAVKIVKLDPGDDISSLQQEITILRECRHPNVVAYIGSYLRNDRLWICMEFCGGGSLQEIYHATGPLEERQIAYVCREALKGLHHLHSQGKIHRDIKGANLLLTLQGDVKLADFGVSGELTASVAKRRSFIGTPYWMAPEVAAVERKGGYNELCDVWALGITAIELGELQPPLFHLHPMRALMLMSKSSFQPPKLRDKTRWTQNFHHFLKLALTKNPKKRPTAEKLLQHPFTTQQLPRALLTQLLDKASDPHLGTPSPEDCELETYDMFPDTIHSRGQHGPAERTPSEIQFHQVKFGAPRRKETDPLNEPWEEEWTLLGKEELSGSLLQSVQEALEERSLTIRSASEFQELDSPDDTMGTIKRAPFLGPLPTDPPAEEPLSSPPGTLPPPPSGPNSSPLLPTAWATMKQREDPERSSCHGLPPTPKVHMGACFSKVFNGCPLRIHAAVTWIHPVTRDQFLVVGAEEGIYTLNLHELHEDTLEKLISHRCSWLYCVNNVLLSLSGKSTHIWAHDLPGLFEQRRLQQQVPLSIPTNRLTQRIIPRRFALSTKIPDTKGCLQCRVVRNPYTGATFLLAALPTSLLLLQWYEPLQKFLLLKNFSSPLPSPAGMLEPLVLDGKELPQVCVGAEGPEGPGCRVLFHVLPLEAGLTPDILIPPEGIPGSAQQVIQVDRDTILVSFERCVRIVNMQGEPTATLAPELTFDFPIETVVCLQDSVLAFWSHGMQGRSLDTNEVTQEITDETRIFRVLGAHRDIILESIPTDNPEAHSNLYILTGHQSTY
inactive: sotrastaurin -0.184 | alvocidib -0.076 | Tubastatin A 0.076 | rucaparib -0.003 | encorafenib 0.066

MCM10 (UniProt Q7L590)
UniProt Q7L590, sequence (Q7L590 whole entry, looked up): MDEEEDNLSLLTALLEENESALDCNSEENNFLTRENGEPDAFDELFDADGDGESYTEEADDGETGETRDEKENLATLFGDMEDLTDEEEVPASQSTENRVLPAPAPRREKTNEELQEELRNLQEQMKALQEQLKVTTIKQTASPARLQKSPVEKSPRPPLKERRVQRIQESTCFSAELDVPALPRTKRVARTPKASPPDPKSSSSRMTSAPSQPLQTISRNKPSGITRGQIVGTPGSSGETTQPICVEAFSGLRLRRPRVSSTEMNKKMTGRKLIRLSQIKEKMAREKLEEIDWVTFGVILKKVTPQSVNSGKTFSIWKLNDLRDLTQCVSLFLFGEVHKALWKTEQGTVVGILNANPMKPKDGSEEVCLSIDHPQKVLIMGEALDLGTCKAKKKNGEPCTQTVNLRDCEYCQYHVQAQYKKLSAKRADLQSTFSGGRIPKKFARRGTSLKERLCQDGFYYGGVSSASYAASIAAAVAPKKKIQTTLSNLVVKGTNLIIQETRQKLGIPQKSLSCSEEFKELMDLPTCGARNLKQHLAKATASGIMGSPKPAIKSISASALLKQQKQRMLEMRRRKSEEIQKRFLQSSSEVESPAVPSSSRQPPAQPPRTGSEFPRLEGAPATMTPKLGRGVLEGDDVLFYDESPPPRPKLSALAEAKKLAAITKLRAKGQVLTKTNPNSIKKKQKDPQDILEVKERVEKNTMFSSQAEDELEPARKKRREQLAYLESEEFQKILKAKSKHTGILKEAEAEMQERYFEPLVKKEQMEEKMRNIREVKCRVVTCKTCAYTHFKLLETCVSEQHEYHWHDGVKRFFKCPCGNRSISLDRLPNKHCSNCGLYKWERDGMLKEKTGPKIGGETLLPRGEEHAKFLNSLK
inactive: sotrastaurin -0.09 | Tubastatin A -0.017 | [1] 0.014 | defactinib 0.018 | rucaparib -0.021 | encorafenib -0.049 | [3] -0.007

MAPK11 (UniProt Q15759)
inactive: Tubastatin A 0.208 | [1] 0.615

LSR (UniProt M0QZL9)
inactive: sotrastaurin 0.042 | defactinib 0.065 | [3] -0.249

LRRCC1 (UniProt Q9C099)
inactive: saracatinib 0 | Tubastatin A 0.292 | [2] 0.06

MARCHF3 (UniProt Q86UD3)
inactive: sotrastaurin -0.055 | rucaparib 0 | encorafenib 0.097

KMT5A (UniProt Q9NQR1)
inactive: sotrastaurin -0.18

KIF13A isoform 4 (UniProt Q9H1H9)
inactive: sotrastaurin -0.027 | alvocidib -0.091

KIF21A (UniProt H0YI78)
inactive: [1] -0.012

LMNA isoform 2 (UniProt P02545)
inactive: Tubastatin A 0.052

LIN52 (UniProt Q52LA3)
inactive: saracatinib 0.038 | [2] -0.059

IKZF1 (UniProt R9R4D9)
inactive: saracatinib 0.019 | alvocidib 0.155 | Tubastatin A -0.158 | [2] -0.038

MBLAC1 (UniProt A4D2B0)
inactive: saracatinib 0.164 | alvocidib 0.002 | [1] 0.049 | defactinib 0.003 | rucaparib 0.023 | [2] -0.005 | encorafenib 0.035 | [3] -0.02

KIZ (UniProt Q2M2Z5)
UniProt Q2M2Z5, sequence (Q2M2Z5 whole entry, looked up): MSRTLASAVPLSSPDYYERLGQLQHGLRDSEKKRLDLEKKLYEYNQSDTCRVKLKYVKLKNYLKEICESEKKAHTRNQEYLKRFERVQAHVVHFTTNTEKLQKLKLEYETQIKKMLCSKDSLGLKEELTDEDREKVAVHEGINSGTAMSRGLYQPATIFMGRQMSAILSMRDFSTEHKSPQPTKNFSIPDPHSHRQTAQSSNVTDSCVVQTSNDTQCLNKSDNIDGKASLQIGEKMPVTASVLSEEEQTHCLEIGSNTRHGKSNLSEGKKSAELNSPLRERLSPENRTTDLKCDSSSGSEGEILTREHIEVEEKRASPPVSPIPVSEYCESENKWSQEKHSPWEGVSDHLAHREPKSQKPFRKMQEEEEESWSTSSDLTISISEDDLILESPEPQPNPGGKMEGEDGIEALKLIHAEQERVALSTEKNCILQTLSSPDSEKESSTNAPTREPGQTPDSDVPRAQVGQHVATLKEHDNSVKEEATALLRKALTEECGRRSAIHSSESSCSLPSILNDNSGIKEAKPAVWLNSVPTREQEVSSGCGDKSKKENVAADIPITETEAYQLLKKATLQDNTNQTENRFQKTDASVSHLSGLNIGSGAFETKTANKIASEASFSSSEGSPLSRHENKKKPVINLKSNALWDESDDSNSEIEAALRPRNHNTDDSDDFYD
inactive: alvocidib -0.076 | rucaparib -0.027 | encorafenib -0.038
